Screening data (PubChem BioAssay)
Shown are actives, neighbours in structure and some others; about 4.8% of the full set was active somewhere.
ssDAF-12 act = S. stercoralis DAF-12 nuclear receptor activators, primary screen, cell-based, luminescence, HEK293, GRIP1 co-expression, lit1-tk-luc. Nuclear hormone receptor DAF-12 (Strongyloides stercoralis). HEK293 ssDAF-12/GRIP1 lit1-tk-luc reporter; % of 3 µM dafachronic acid response. activation, % at 6.8 µM. 370,000 compounds, 1% hits. AID 652126, 2013;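 active means activation above the mean over all tested compounds plus 3 SD, cut at about 0.9% in these data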;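 further: 0% = DMSO-only wells and 100% = 3 µM delta7-dafachronic acid wells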
hgDAF12 agonist = H. glycines DAF-12 receptor agonists, primary screen, cell-based, luminescence, HEK293, GAL4 fusion, UAS-luciferase | activation, % at 6.8 µM | Nuclear hormone receptor DAF-12 (Heterodera glycines), GAL4 fusion | HEK293 GAL4-hgDAF12 UAS-luciferase reporter, agonist luminescence; normalized to butyrate control | 370,000 compounds, 1.8% hits;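 active means activation above a cutoff set at the mean of all screened compounds plus 3 SD, cut at about 10% in these data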;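 further: 0% = DMSO wells and 100% = sodium butyrate wells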
SMARCA2 activ = SMARCA2 (BRM) function activators, primary screen, cell-based, luminescence, high throughput; MG213 cells, MMTV-luciferase reporter, dexamethasone, overnight; activation, % at 9.1 µM; 370,000 compounds, 1% hits; AID 652017, 2013; in the data active means activation above about 7.8%;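 further: 0% = vehicle wells and 100% = reference activator wells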
hcDAF-12 act = H. contortus DAF-12 nuclear receptor activators, primary screen, cell-based, luminescence, HEK293, lit1-tk-luc reporter | HEK293 hcDAF-12 lit1-tk-luc reporter; 0% DMSO, 100% Δ7-dafachronic acid | activation, % at 6.8 µM | 370,000 compounds, 1.4% hits | AID 652067, 2013;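 active means activation above the mean of all tested compounds plus 3 SD, cut at about 5.5% in these data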;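 further: 100% = response to 3 µM Δ7-dafachronic acid high control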
DAX1 inh-1 = DAX1 (NR0B1) inhibitors, primary screen, cell-based, HEK293, Gal4-DAX1, luciferase luminescence. Nuclear receptor subfamily 0 group B member 1 (Homo sapiens), P51843. HEK293 Gal4-DAX1 luciferase reporter. inhibition, % at 6.75 µM. 340,000 compounds, 0.99% hits;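 active means inhibition above the mean over all tested compounds plus 3 SD, cut at about 4.2% in these data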;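 further: 0% = DAX1-transfected cells with DMSO and 100% = empty-vector control cells with DMSO; inhibition shows as a rise in luminescence from relieved DAX1 repression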
DAX1 inh-2 = DAX1 (NR0B1) inhibitors on StAR promoter, primary screen, cell-based, luminescence, SF-1 (NR5A1), full-length DAX-1 | HEK293T StAR-luciferase reporter, SF-1/DAX-1 repression relief | inhibition, % at 6.8 µM | 370,000 compounds, 1.1% hits;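 active means inhibition above the mean over all tested compounds plus 3 SD, cut at about 3.6% in these data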;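 further: 0% = DAX-1 cells with DMSO and 100% = cells lacking DAX-1 with DMSO; higher inhibition means more luminescence from relief of DAX-1 repression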
DAX1 inh confirm = DAX1 (NR0B1) inhibitors relieving SF-1 repression, confirmation, cell-based, luminescence, HEK293T, full-length DAX-1, SF-1 activated StAR promoter; shares compounds with DAX1 inh-2; HEK293T StAR-promoter luciferase reporter, SF-1/DAX-1 repression; inhibition, % at 6.8 µM; 2,400 compounds, 87% hits;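 active means inhibition above the average of every tested compound plus 3 SD, cut at about 3.8% in these data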;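 further: 0% = DAX-1 cells with DMSO and 100% = no DAX-1 control cells with DMSO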
Target sequence (P51843 whole entry, looked up): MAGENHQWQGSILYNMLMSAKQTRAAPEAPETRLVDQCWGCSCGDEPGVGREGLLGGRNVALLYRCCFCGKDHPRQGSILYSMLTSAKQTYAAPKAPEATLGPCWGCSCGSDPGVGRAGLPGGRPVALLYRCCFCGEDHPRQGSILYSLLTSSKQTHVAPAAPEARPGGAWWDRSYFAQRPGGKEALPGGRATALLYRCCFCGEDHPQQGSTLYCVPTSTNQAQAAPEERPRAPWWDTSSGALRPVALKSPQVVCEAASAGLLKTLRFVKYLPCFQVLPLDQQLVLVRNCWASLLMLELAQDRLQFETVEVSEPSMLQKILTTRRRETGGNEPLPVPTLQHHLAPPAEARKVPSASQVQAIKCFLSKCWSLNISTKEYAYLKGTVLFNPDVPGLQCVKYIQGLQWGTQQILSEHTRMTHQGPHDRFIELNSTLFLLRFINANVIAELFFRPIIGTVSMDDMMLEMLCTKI
SF1 AF2mut Luc = StAR reporter signal changes without DAX1, counter-screen for DAX1 inhibitor project, cell-based, luminescence, AF-2 mutant SF-1, transactivation; AID 652136, 2013; inhibition, % at 6.8 µM; 2,400 compounds, 78% hits; HEK293 StAR-luciferase, SF-1 AF2 mutant; shares compounds with DAX1 inh-2;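 active means inhibition above the mean of all tested compounds plus 3 SD, cut at about 3% in these data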;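 further: 0% = DAX-1 transfected cells with DMSO and 100% = cells without DAX-1 with DMSO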
SMARCA2 act conf = SMARCA2 (BRM) function activators, confirmation, cell-based, luminescence, triplicate; 3,500 compounds, 30% hits; MG213 cells, MMTV-luciferase with dexamethasone, overnight; MG213 cells expressing E1A, Rb sequestered; DMSO wells 0%, reference activator 100%; shares compounds with SMARCA2 activ; activation, % at 9.1 µM;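 active means activation above its plate's cutoff, the mean activation of tested wells plus 3 SD, cut at about 7.9% in these data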
VP16 Luc act = GAL4-VP16 luciferase reporter activation, counter-screen for SMARCA2 (BRM) activator project, cell-based, pG5luc, luminescence, high throughput | shares compounds with SMARCA2 activ | HEK293 GAL4-VP16 pG5luc reporter; scaled: DMSO wells 0%, SAHA wells 100% | activation, % at 9.1 µM | 3,500 compounds, 41% hits;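 active means activation above the solvent-only control well mean plus 3 SD, averaged across control plates, cut at about 5.2% in these data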
LXR ag = LXR agonists, Gal4 luciferase reporter, confirmation, counter-screen for hcDAF-12 agonist project, cell-based, luminescence, HEK293, H. contortus campaign; shares compounds with hcDAF-12 act; HEK293 Gal4-LXR tk-luc reporter, 24 h; normalized: DMSO 0%, positive control 100%; activation, % at 6.8 µM; 3,400 tested, under 10 active;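 active means mean percent activation of the reporter above a cutoff set as the average over tested compounds plus their standard deviation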
hcDAF12 ag = H. contortus DAF-12 receptor agonists, confirmation, cell-based, luminescence, HEK293, lit1-tk-luc, triplicate. shares compounds with hcDAF-12 act. HEK293 hcDAF-12 lit1-tk-luc reporter; % of Δ7-dafachronic acid response. activation, % at 6.8 µM. 3,400 compounds, 61% hits. AID 743032, 2013;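 active means mean activation across triplicate tests above the threshold derived from the earlier primary screen, cut at about 5.5% in these data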;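 further: 0% = DMSO only wells and 100% = 3 µM Δ7-dafachronic acid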
Active calls of the source: *; ! = not confirmed by another sample.

CCOC(=O)[C@]12Cc3ccccc3[C@H]1N(CCC(=O)OC)C(=O)c1cc(OC)ccc12 was read as ssDAF-12 act -1, hgDAF12 agonist -1, SMARCA2 activ -1, hcDAF-12 act 2, DAX1 inh-2 7.2*, DAX1 inh confirm 4.1* and SF1 AF2mut Luc 9.3*.
Screening Fc1ccccc1CCNCc1cccc2ccccc12 returned ssDAF-12 act -2, hgDAF12 agonist 0, SMARCA2 activ 0, hcDAF-12 act 1, DAX1 inh-1 -1 and DAX1 inh-2 0.
Screening O=c1c2ccccc2nc(/C=C/c2ccc([N+](=O)[O-])o2)n1-c1ccc(O)cc1 returned ssDAF-12 act -1, hgDAF12 agonist -8, SMARCA2 activ 9.5*, hcDAF-12 act -2, DAX1 inh-2 -1, SMARCA2 act conf -14 and VP16 Luc act 1.
For Nc1ccccc1N=Cc1c(O)n(CCC2=CCCCC2)c(=O)[nH]c1=O the results were ssDAF-12 act 1, hgDAF12 agonist 11*, SMARCA2 activ 1, hcDAF-12 act 9.6*, DAX1 inh-1 3, DAX1 inh-2 3, LXR ag 0 and hcDAF12 ag 1.
`Cc1nn(Cc2ccccc2Cl)c(Cl)c1C(=O)OCC(=O)NC(=O)NC1CCCCC1` gave ssDAF-12 act -1, hgDAF12 agonist 1, SMARCA2 activ -2, hcDAF-12 act -1, DAX1 inh-1 0 and DAX1 inh-2 0.
Screening CC(C)NS(=O)(=O)c1ccc(OCC(=O)N2CCN(Cc3ccccc3)CC2)c(Cl)c1 returned ssDAF-12 act -1, hgDAF12 agonist -2, SMARCA2 activ -2, hcDAF-12 act -2, DAX1 inh-1 0 and DAX1 inh-2 -2.
For O=C(Nc1ccc(Cl)c(Cl)c1)c1ccco1 the results were ssDAF-12 act -1, hgDAF12 agonist 7, SMARCA2 activ 8.2*, hcDAF-12 act 1, DAX1 inh-1 4, DAX1 inh-2 0, SMARCA2 act conf 3 and VP16 Luc act 9.2*.
For Cc1ccc(-c2cc(-c3ccccc3)cc(-c3ccccc3)[n+]2-c2ccccc2)cc1 the results were ssDAF-12 act -3, hgDAF12 agonist -14, SMARCA2 activ -8, hcDAF-12 act -7, DAX1 inh-1 -5 and DAX1 inh-2 -3.
CCN1C(=O)N(CC)C(=O)C2(Cc3ccccc3N3CCN(c4ccccc4)CC32)C1=O (configuration not stated) was read as ssDAF-12 act 0, hgDAF12 agonist 10, SMARCA2 activ -1, hcDAF-12 act 8.7*, DAX1 inh-2 1, LXR ag 0 and hcDAF12 ag 3.
Screening CC(C)c1cccc(C(C)C)c1O returned ssDAF-12 act -1, hgDAF12 agonist 2, SMARCA2 activ -5, hcDAF-12 act -1, DAX1 inh-1 0 and DAX1 inh-2 0.
CCc1cc2c(cc1-c1csc(C/C(N)=N/O)n1)C(C)(C)CCC2(C)C was read as ssDAF-12 act -1, hgDAF12 agonist 6, SMARCA2 activ 1, hcDAF-12 act -2, DAX1 inh-1 -1 and DAX1 inh-2 -1.
For O=C(CNS(=O)(=O)c1cccs1)N1CCC2(CC1)OCCO2 the results were ssDAF-12 act -1, hgDAF12 agonist 2, SMARCA2 activ 4, hcDAF-12 act 2, DAX1 inh-1 0 and DAX1 inh-2 2.
`CCCCOC(=O)C1=C(N)OC2=C(C(=O)CCC2)[C@]12C(=O)Nc1ccccc12` gave ssDAF-12 act 0, hgDAF12 agonist 4, SMARCA2 activ -4, hcDAF-12 act 2, DAX1 inh-1 0 and DAX1 inh-2 0.
Clc1ccccc1Nc1ncnc(-n2cccc2)n1 was read as ssDAF-12 act 1, hgDAF12 agonist 13*, SMARCA2 activ 4, hcDAF-12 act 11*, DAX1 inh-1 3, DAX1 inh-2 2, LXR ag 1 and hcDAF12 ag 9.2*.
`COC1CCC(OC2CC(C3(C)CCC4(CC(O)C(C)C(C(C)/C=C(\C)C(=O)C(C)CC(C)C(=O)O)O4)O3)OC3(OC(C4OC(O)(CO)C(C)CC4C)CC3C)C2C)OC1C` (configuration not stated) gave ssDAF-12 act -1, hgDAF12 agonist -3, SMARCA2 activ -6, hcDAF-12 act -1, DAX1 inh-1 0, DAX1 inh-2 9.6*, DAX1 inh confirm -9 and SF1 AF2mut Luc -12.
For C=C1C(=O)OC2CC3(C)OC3CCC(C)=CC(OC(C)=O)C12 (configuration not stated) the results were ssDAF-12 act 0, hgDAF12 agonist -8, SMARCA2 activ 7, hcDAF-12 act -1, DAX1 inh-1 0 and DAX1 inh-2 0.
